# CHRM1 antagonist: antagonists of human M1 muscarinic receptor | CHO-K1 hM1, Fluo-8 calcium fluorescence, ACh EC80 antagonist | inhibition, % at 3 µM | actives 1.3% (n = 360,000) | AID 588852;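 active = percent inhibition above its own plate's cutoff, namely the mean of that plate's compound wells plus 3 SD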;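 also: peak over basal fluorescence ratio during 140 s after agonist addition; 0% = ACh EC80 plus DMSO and 100% = DMSO alone without agonist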
# Target sequence (P11229 whole entry, looked up): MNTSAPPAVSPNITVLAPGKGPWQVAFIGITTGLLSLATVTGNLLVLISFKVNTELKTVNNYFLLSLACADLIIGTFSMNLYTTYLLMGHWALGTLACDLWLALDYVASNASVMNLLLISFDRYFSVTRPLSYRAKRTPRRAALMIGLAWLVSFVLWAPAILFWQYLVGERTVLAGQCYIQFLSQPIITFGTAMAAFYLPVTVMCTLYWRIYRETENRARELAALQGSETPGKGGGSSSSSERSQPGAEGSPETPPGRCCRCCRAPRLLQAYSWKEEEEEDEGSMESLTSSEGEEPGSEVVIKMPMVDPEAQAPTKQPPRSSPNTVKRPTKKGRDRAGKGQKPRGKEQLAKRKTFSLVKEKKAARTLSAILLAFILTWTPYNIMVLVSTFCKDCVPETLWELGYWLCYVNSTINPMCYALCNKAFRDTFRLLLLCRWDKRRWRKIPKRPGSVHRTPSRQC
# M1 ag parental: M1 agonist counterscreen hit in parental CHO-K1 cells. AID 602248. activation, % at 3 µM. actives 0.48% (n = 360,000). Fluo-8 calcium fluorescence; scaled to maximal ATP response, vehicle zero; in the data active = activation above about 15%;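 also: untransfected CHO-K1 host cells lacking M1 receptor as counterscreen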
# M1 PAM: positive allosteric modulators of human M1 muscarinic receptor; actives 0.088% (n = 360,000); CHO-K1 hM1, Fluo-8 calcium fluorescence, ACh EC20; 0% = ACh EC20, 100% = maximal ACh; P11229; activation, % at 3 µM; in the data active = activation above about 19%, passing the limit was not always enough
# CHO-K1 Ca PAM: M1 PAM counterscreen hit in parental CHO-K1 cells; ATP EC20, Fluo-8 calcium fluorescence; 0% at ATP EC20, 100% at ATP max; activation, % at 3 µM; actives 0.02% (n = 360,000);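 active = activation above the run cutoff, the mean activation of all test compounds plus 3 SD, cut at about 40% in these data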;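 also: peak over basal fluorescence ratio in a 140 s read after ATP addition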
# CHO-K1 Ca antag: nonselective inhibitor or artifact in parental CHO-K1 cells; inhibition, % at 3 µM; actives 0.6% (n = 360,000); AID 602250; ATP-induced calcium, Fluo-8 fluorescence;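 active = inhibition above a per-plate cutoff, the plate's mean sample inhibition plus 3 SD, cut at about 24% in these data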;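 also: 0% = DMSO plus EC80 ATP and 100% = DMSO alone without ATP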
# CHRM1 agonist: activates human CHRM1 receptor; P11229; CHO-K1 hM1, Fluo-8 calcium fluorescence, agonist mode; 0% DMSO, 100% acetylcholine EC100; activation, % at 3 µM; actives 0.33% (n = 360,000); AID 588814;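 active = activation above the run's mean compound activation plus 3 SD, cut at about 16% in these data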;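 also: peak over basal fluorescence ratio within a 140 s kinetic read after compound addition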
# Active calls of the source: *; . = no result shown. Most compounds without a hit are left out; they make up all but 2.4% or so of the library.
SMILES,CHRM1 antagonist,M1 ag parental,M1 PAM,CHO-K1 Ca PAM,CHO-K1 Ca antag,CHRM1 agonist
COc1cc2c(cc1NC(=O)C(C)OC(=O)C1CC(=O)N(Cc3ccco3)C1)oc1ccccc12 (stereo not given),0.4,-0.1,0.9,-5.6,28.5*,-2.4
COc1ccc(C(=O)Nc2ccc(C)cn2)cc1S(=O)(=O)N1CCCc2ccccc21,23.4*,0.8,-13.2,-29.1,15.8,-4.1
Cc1cc2ccc3ccccc3c2cc1CN(C)C,8.1,1.6,-0.5,-17.4,1.5,-2.5
COc1ccccc1NC(=O)CN1CCCCCC1,-7.2,-0.4,5.5,-1.3,7.4,-10.1
Cc1ccc(NS(=O)(=O)c2ccc(-n3cccn3)cc2)cc1F,10.1,5.2,-6.7,4.4,-7.4,1.1
FC(F)Oc1ccc(NC(=S)NCc2ccccc2)cc1,12.5,3.4,-11.2,-13.7,27.6*,-4.5
CN(C)[C@@H]1CCC[C@@H]1OC(=O)C(c1ccccc1)c1ccccc1,31.0*,1.6,-25.5,20.3,-7.8,-8.2
COc1cccc(CNC(=O)CCCC(=O)NC(C)CCc2ccccc2)c1 (stereo not given),-10.6,0.5,5.4,14.6,-6.0,4.2
COc1ccc([C@H]2CC(=O)C[C@@H](CCn3cc(C)nn3)O2)cc1,.,-0.1,.,28.9,-16.9,.
O=C(CN1CCN(C2CCCCC2)CC1)NCCC1=CCCCC1,-8.6,-0.1,-14.2,-10.3,2.2,44.6*
S=C(Nc1ccccc1)N1CCN(c2ccccc2)CC1,5.1,1.6,-8.2,-12.3,0.0,2.1
COC(=O)c1cnc(Oc2ccc(NC(=O)NC(=O)c3ccccc3Cl)cc2)cc1C(F)(F)F,-4.6,2.6,4.2,-1.0,-0.9,-0.5
CCN(Cc1ccccc1)S(=O)(=O)c1c(C)[nH]c(C)c1C(=O)N1CCCCC1,7.1,0.2,0.3,19.0,-11.2,-2.6
Cc1ccc(O)c(CCc2ccc(O)cc2)n1,3.2,0.0,-2.9,15.4,6.9,-5.8
CCOC(=O)c1sc(NC(C)=O)cc1C,-13.9,0.4,8.3,14.9,-7.9,-2.6
CCc1ccc2c(c1)Sc1ccccc1CC2N1CCN(C)CC1 (stereo not given),52.5*,10.2,-22.5,17.5,-2.2,0.3
CCC(=O)N1CCN(c2ccc(NC(=S)NC(=O)COc3ccccc3)cc2)CC1,30.0*,14.6,-15.6,-4.7,1.6,2.5
C[N+]1(CC(=O)Nc2ccc(F)cc2)CCN(C(=O)c2ccco2)CC1,56.2*,0.4,-20.1,21.5,-12.8,-7.8
CCCCNc1c(CC(C)C)nc2nc(C)cc(C)n12,.,-0.8,.,-9.4,25.2*,.
CCN(CC)CCNC(=O)c1ccc(NC(=O)Cc2ccccc2F)cc1,4.3,0.1,-9.3,4.3,2.6,-15.4
COC(C[C@@H]1O[C@H]1C(=O)COCc1ccccc1)OC,-21.5,0.6,29.9*,7.8,-13.4,3.1
CCCn1c(NC(=O)c2ccc([N+](=O)[O-])o2)nc2ccccc21,6.1,1.0,-3.5,-15.3,-5.5,-5.8
CC(=O)c1sc(N/N=C\c2cccc(Br)c2)nc1C,-5.2,16.9*,1.7,17.1,6.1,-11.4
COc1ccccc1S(=O)(=O)N(C)C[C@@H]1OCc2cnnn2CCCC(=O)N([C@@H](C)CO)C[C@@H]1C,-9.0,0.3,2.2,-1.4,12.3,-5.2
COc1ccc(C(=O)/C=C\c2ccc(NC(=O)c3cccs3)cc2)cc1,6.3,0.3,-0.4,-8.3,26.8*,-4.6
SMILES,CHRM1 antagonist,M1 ag parental,M1 PAM,CHO-K1 Ca PAM,CHO-K1 Ca antag,CHRM1 agonist
O=C(Nc1nc2ccccc2[nH]1)NC1CCCCC1,-1.1,23.4*,3.6,-1.6,11.3,8.0
CCCCCCCCCC[n+]1cccc2c3ccccc3ccc21,81.6*,17.9*,-22.7,-3.3,40.2*,-2.8
CCN(CC)S(=O)(=O)c1ccc(C(=O)NCC(=O)NCCCc2ccccc2)cc1,-1.2,1.2,2.8,-8.0,2.0,-2.5
CN(c1ccc(F)cc1)S(=O)(=O)c1ccc(Cl)c(C(=O)Nc2ccc3c(c2)CCC3)c1,12.2,0.9,-6.9,-5.0,-1.5,-3.5
C[C@@H](CN1CCC[C@H]1CN1C(N)=NC[C@@H]1Cc1ccccc1)N1C[C@@H](Cc2ccccc2)N(CCc2ccc(Cl)c(Cl)c2)C1=N,68.0*,-0.5,-29.3,5.9,4.8,-7.8
C=CCSc1nc2sc3c(c2c(=O)n1-c1ccccc1)CCN(C)C3,36.9*,3.8,-22.9,3.2,0.9,-8.1
COc1ccc2[nH]c3nc(SCc4nnc(-c5ccc(C)cc5)o4)nnc3c2c1,-1.3,0.0,6.5,18.7,-6.0,-5.0
CCOC(=O)NC(=O)/C(C#N)=C/c1ccc(N(C)C)cc1,-4.3,9.5,7.9,1.5,3.0,2.5
CC(C)CCN1CCN(Cc2nc3c(s2)CCCC3)CC1CCO (stereo not given),-0.9,1.0,1.1,0.5,-9.2,-8.7
COc1ccc(-c2nnc(SCc3ccc(C(=O)O)cc3)n2N)cc1,-6.9,3.7,4.2,8.2,0.0,-2.9
CC(=O)C1CCC2C3C=CC4=CC(=O)CCC4(C)C3CCC12C (stereo not given),-14.5,1.2,-3.5,15.2,-6.3,-4.9
O=C(Nc1ccn(CCCN2CCN(Cc3cccc4ccccc34)CC2)c(=O)n1)OCc1ccccc1,30.0*,3.8,-24.4,11.8,-1.1,-2.6
O=C(Cn1cc([N+](=O)[O-])cn1)NCc1ccccc1,-2.9,1.5,2.1,11.6,0.2,-0.9
COC(=O)C1=C(C)N(Cc2ccccc2)C(=NCc2ccccc2)N[C@H]1c1cccc(C(F)(F)F)c1,6.9,20.6*,5.4,1.5,15.9,-2.9
CC(C)Cc1ccc(C(C)C(=O)Nc2ccccc2O)cc1 (stereo not given),69.1*,38.2*,-16.7,-8.4,45.8*,35.5*
CSc1nnc(CCCCCCCCc2nnc(SC)o2)o1,3.4,5.1,-3.1,12.0,-12.8,-1.2
COc1cc(/C=C/C(=O)OCC(=O)N2c3ccccc3NC(=O)C2(C)C)cc(OC)c1OC,33.5*,8.7,-13.4,6.7,-7.6,0.0
CN1CCN(C(=O)C2=C[C@H](c3csc4ccccc34)C[C@H](OCCCCO)O2)CC1,-1.6,0.5,-1.2,-15.8,3.7,-5.2
CCC(C(=O)NCc1cccs1)n1nc(C)n2c(cc3occc32)c1=O (stereo not given),-9.4,0.2,13.8,-18.4,-0.8,-1.4
CC(=O)Nc1ccc(Nc2ccc3nonc3c2[N+](=O)[O-])cc1,-7.6,1.6,9.6,22.6,-2.1,-6.1

# Assay outcomes (PubChem BioAssay)
